# Laboratory results published in PMC7862700, “An all-to-all approach to the identification of sequence-specific readers for epigenetic DNA modifications on cytosine”.
# Columns and labels:
# Assay in all cases: DAPPL (digital affinity profiling via proximity ligation, sequencing); 10 mM Tris-HCl pH 7.5, 50 mM NaCl, 1 mM DTT, 4% glycerol, room temperature, 30 min; GST-TFs on glutathione beads, 16-mer random dsDNA library, 0.1% formaldehyde crosslink after washing; high values mean tight binding
# Details in all cases: protein: recombinant; tags: N-terminal GST; dsDNA, one strand shown
# FLI1 = molecular target: T1, FLI1 (Homo sapiens, UniProt Q01543 1-452)
# T1 sequence: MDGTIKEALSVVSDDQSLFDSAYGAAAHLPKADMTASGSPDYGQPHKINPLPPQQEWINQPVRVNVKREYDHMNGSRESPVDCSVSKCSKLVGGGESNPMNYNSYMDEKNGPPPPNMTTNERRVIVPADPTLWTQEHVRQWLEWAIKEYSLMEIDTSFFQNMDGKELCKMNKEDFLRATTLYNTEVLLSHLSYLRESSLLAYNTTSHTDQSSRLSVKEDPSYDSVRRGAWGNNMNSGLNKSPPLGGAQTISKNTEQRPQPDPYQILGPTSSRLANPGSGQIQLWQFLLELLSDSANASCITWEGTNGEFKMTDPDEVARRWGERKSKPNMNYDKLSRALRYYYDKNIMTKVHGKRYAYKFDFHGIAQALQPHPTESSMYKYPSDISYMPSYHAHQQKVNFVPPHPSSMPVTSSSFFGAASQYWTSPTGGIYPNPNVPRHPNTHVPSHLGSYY
# In short: (§1)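 GST fusions of human transcription factors were expressed in yeast and captured with glutathione beads. Once given DNA barcodes and pooled alongside a tag-only sample, they were incubated for 30 min at room temperature with 200 nmole of a random double-stranded 16-mer DNA library in Tris/NaCl/DTT/glycerol buffer, then washed, crosslinked (0.1% formaldehyde), proximity-ligated, PCR-amplified and sequenced on an Illumina NextSeq500. The binding signal of each hexamer is its read frequency for a factor divided by its frequency for the tag-only sample.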
# ELK1 = molecular target: T2, ELK1 (Homo sapiens, UniProt P19419 1-428)
# T2 sequence: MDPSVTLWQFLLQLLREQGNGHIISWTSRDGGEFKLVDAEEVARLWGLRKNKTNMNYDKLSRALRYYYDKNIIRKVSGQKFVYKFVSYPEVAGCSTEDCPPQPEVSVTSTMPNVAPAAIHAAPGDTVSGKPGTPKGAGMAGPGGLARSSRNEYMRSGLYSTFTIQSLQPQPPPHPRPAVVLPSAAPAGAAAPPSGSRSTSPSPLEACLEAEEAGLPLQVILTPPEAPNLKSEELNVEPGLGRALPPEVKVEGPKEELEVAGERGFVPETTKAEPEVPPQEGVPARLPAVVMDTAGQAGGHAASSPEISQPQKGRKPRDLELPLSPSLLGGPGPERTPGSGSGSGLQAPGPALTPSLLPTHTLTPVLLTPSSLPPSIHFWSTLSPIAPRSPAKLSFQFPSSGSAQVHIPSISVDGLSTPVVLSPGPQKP
# In short: as §1
# GABPA = molecular target: T3, GABPA (Homo sapiens, UniProt Q06546 1-454)
# T3 sequence: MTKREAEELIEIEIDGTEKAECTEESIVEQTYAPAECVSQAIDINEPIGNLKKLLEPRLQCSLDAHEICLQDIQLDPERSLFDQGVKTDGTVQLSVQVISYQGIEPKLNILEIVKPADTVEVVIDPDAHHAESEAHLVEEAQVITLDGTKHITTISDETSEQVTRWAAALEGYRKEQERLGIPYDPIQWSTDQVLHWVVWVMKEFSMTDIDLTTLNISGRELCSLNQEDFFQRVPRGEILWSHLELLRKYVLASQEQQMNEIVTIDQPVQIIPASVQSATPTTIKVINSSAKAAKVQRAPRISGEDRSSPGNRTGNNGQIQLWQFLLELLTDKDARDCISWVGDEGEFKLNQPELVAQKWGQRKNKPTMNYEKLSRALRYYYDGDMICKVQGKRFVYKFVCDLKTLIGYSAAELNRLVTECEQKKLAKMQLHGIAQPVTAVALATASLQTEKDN
# In short: as §1
# ERG = molecular target: T4, ERG (Homo sapiens, UniProt P11308 1-479)
# T4 sequence: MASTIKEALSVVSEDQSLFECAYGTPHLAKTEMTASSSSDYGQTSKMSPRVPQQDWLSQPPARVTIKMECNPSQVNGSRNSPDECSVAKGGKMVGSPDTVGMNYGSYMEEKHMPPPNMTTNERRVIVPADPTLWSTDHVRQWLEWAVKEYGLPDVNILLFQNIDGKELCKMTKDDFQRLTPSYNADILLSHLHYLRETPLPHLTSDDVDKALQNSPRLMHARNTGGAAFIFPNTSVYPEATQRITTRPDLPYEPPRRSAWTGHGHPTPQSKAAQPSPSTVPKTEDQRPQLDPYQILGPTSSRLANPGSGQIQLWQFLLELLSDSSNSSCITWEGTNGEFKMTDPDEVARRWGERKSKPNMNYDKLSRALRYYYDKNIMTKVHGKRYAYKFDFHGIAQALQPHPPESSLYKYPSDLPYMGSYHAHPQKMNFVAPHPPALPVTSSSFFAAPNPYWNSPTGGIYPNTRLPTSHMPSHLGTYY
# In short: as §1
# ELF1 = ELF1 (Homo sapiens, UniProt P32519 1-619)
# Chain of ELF1 (P32519 whole entry): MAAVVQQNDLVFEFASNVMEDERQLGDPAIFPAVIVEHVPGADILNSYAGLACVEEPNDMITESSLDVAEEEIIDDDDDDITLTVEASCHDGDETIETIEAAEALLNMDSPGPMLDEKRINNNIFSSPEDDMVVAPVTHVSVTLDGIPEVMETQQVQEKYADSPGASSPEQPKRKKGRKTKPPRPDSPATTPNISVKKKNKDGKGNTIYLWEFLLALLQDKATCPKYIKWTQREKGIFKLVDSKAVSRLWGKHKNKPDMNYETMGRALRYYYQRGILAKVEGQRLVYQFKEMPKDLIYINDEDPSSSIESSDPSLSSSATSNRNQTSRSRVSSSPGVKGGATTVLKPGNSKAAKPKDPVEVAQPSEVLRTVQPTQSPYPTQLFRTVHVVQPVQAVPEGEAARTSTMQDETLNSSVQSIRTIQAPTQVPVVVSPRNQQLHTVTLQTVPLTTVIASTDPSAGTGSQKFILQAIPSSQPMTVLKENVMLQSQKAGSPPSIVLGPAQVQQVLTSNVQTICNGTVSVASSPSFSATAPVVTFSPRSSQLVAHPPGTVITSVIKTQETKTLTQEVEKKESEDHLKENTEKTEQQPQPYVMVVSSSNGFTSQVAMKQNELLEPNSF
# In short: as §1
# EHF = molecular target: T5, EHF (Homo sapiens, UniProt Q9NZC4 1-300)
# T5 sequence: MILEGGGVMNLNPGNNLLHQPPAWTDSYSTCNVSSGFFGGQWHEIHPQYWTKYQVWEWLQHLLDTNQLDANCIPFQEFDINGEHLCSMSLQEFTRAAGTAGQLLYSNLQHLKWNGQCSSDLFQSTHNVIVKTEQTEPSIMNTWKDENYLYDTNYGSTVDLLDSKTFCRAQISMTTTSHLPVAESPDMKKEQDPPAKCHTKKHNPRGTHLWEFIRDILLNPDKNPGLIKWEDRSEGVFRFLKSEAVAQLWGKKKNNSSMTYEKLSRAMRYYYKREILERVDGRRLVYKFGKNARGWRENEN
# In short: as §1
# SPI1 = SPI1 (Homo sapiens, UniProt P17947 1-270)
# In short: as §1
# SPIB = SPIB (Homo sapiens, UniProt Q01892 1-262)
# Chain of SPIB (Q01892 whole entry): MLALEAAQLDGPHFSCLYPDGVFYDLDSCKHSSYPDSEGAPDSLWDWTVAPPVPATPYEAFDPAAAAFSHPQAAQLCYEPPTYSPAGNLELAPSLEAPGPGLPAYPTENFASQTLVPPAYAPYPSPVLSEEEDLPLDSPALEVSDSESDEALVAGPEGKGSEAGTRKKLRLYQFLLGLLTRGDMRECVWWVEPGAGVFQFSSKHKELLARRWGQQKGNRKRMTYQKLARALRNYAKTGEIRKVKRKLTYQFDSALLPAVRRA
# In short: as §1
# ELK3 = molecular target: T6, ELK3 (Homo sapiens, UniProt P41970 1-407)
# T6 sequence: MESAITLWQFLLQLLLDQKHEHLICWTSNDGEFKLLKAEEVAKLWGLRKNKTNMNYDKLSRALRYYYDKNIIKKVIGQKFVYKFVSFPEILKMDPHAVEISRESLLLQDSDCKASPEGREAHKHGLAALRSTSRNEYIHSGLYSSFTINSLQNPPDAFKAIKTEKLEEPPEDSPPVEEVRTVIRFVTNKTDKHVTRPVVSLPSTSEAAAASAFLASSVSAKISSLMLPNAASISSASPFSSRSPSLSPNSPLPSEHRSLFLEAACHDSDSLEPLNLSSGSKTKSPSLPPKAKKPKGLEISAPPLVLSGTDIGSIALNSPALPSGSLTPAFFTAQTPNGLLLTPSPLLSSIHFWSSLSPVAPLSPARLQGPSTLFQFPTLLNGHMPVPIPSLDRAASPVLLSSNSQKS
# In short: as §1
sequence,measurement,setting,value
TTCATT,binding signal,FLI1,"1.25 fold enrichment (6-mer frequency, TF over GST control)"
same,binding signal,ELK1,"1.19 fold enrichment (6-mer frequency, TF over GST control)"
same,binding signal,GABPA,"1.16 fold enrichment (6-mer frequency, TF over GST control)"
same,binding signal,ERG,"1.2 fold enrichment (6-mer frequency, TF over GST control)"
same,binding signal,ELF1,"1.24 fold enrichment (6-mer frequency, TF over GST control)"
same,binding signal,EHF,"1.21 fold enrichment (6-mer frequency, TF over GST control)"
same,binding signal,SPI1,"1.21 fold enrichment (6-mer frequency, TF over GST control)"
same,binding signal,SPIB,"1.22 fold enrichment (6-mer frequency, TF over GST control)"
same,binding signal,ELK3,"1.23 fold enrichment (6-mer frequency, TF over GST control)"
